Data taken from the supplement of paper PMC8728848.
Many of the other results were omitted from the sample, so the strongest signals are more common in it than they were.

Experiments:
Assay in all cases: glycan array binding signal (z-score within array); higher = stronger binding
Settings in all cases: glycan notation: IUPAC condensed, linker removed
[1] = biological target: Fuc(a1-2)Gal(b1-3)GalNAc(a1-3)[Fuc(a1-2)]Gal(b1-4)Glc
Summary of the method: (§1)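 Glycan array data were curated from 3228 arrays in the Consortium for Functional Glycomics database and kept only where the protein sequence was available. Glycan names were converted to IUPAC-condensed notation, and columns mapping to the same glycan were averaged. The binding signal is a within-array Z-score, averaged across arrays of the same protein sequence at different concentrations or buffers and across linkers. Negative Z-scores can be read as non-binding.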

[2] = biological target: Fuc(a1-2)Gal(b1-3)[Fuc(a1-4)]GlcNAc(b1-3)[Gal(b1-4)GlcNAc(b1-6)]Gal(b1-4)Glc
Summary of the method: as §1

[3] = biological target: Fuc(a1-2)[Gal(a1-3)]Gal(b1-3)GlcNAc(b1-6)GalNAc
Summary of the method: as §1

[4] = biological target: Fuc(a1-2)[Gal(a1-3)]Gal(b1-4)[Fuc(a1-3)]Glc
Summary of the method: as §1

[5] = biological target: Fuc(a1-2)[Gal(a1-4)]Gal(b1-4)GlcNAc
Summary of the method: as §1

[6] = biological target: Fuc(a1-2)[GalNAc(a1-3)]Gal(b1-3)GalNAc(a1-3)[Fuc(a1-2)]Gal(b1-4)GlcNAc
Summary of the method: as §1

[7] = biological target: Fuc(a1-2)[GalNAc(a1-3)]Gal(b1-4)GlcNAc(b1-3)Gal(b1-4)GlcNAc
Summary of the method: as §1

[8] = biological target: Fuc(a1-2)[GalNAc(a1-3)]Gal(b1-4)[Fuc(a1-3)]GlcNAc(b1-3)GalNAc
Summary of the method: as §1

[9] = biological target: Fuc(a1-3)[Gal(b1-4)]GlcNAc6S
Summary of the method: as §1

[10] = biological target: Gal(a1-3)Gal(b1-3)GlcNAc
Summary of the method: as §1

[11] = biological target: Gal(a1-3)Gal(b1-4)GlcNAc(b1-3)GalNAc
Summary of the method: as §1

[12] = biological target: Gal(a1-4)Gal(b1-3)GlcNAc(b1-2)Man(a1-3)[Gal(a1-4)Gal(b1-3)GlcNAc(b1-2)Man(a1-6)]Man(b1-4)GlcNAc(b1-4)GlcNAc
Summary of the method: as §1

[13] = biological target: Gal(b1-3)GlcNAc(b1-3)Gal(b1-4)GlcNAc(b1-6)[Gal(b1-3)GlcNAc(b1-3)]Gal(b1-4)Glc
Summary of the method: as §1

[14] = biological target: Gal(b1-3)[Fuc(a1-4)]GlcNAc(b1-6)GalNAc
Summary of the method: as §1

[15] = biological target: Gal(b1-4)GlcNAc
Summary of the method: as §1

[16] = biological target: Gal(b1-4)GlcNAc(a1-6)Gal(b1-4)GlcNAc
Summary of the method: as §1

[17] = biological target: Gal(b1-4)GlcNAc(b1-2)Man(a1-3)Man(b1-4)GlcNAc(b1-4)GlcNAc
Summary of the method: as §1

[18] = biological target: Gal(b1-4)GlcNAc(b1-2)[Gal(b1-4)GlcNAc(b1-4)]Man(a1-3)[GlcNAc(b1-4)][Gal(b1-4)GlcNAc(b1-2)Man(a1-6)]Man(b1-4)GlcNAc(b1-4)GlcNAc
Summary of the method: as §1

[19] = biological target: Gal(b1-4)GlcNAc(b1-2)[Gal(b1-4)GlcNAc(b1-6)]Man(a1-6)[Gal(b1-4)GlcNAc(b1-2)Man(a1-3)]Man(b1-4)GlcNAc(b1-4)[Fuc(a1-6)]GlcNAc
Summary of the method: as §1

[20] = biological target: Gal(b1-4)GlcNAc(b1-3)Gal(b1-4)GlcNAc(b1-2)[Gal(b1-4)GlcNAc(b1-3)Gal(b1-4)GlcNAc(b1-6)]Man(a1-6)[Gal(b1-4)GlcNAc(b1-3)Gal(b1-4)GlcNAc(b1-2)Man(a1-3)]Man(b1-4)GlcNAc(b1-4)[Fuc(a1-6)]GlcNAc
Summary of the method: as §1

[21] = biological target: Gal(b1-4)GlcNAc(b1-3)Gal(b1-4)GlcNAc(b1-3)Gal(b1-4)GlcNAc(b1-3)Gal(b1-4)GlcNAc(b1-2)[Gal(b1-4)GlcNAc(b1-3)Gal(b1-4)GlcNAc(b1-3)Gal(b1-4)GlcNAc(b1-3)Gal(b1-4)GlcNAc(b1-6)]Man(a1-6)[Gal(b1-4)GlcNAc(b1-3)Gal(b1-4)GlcNAc(b1-3)Gal(b1-4)GlcNAc(b1-3)Gal(b1-4)GlcNAc(b1-2)Man(a1-3)]Man(b1-4)GlcNAc(b1-4)[Fuc(a1-6)]GlcNAc
Summary of the method: as §1

[22] = biological target: Gal(b1-4)GlcNAc(b1-3)Gal(b1-4)GlcNAc(b1-3)Gal(b1-4)GlcNAc(b1-3)Gal(b1-4)GlcNAc(b1-3)Gal(b1-4)GlcNAc(b1-2)Man(a1-3)[Gal(b1-4)GlcNAc(b1-3)Gal(b1-4)GlcNAc(b1-3)Gal(b1-4)GlcNAc(b1-3)Gal(b1-4)GlcNAc(b1-3)Gal(b1-4)GlcNAc(b1-2)Man(a1-6)]Man(b1-4)GlcNAc(b1-4)GlcNAc
Summary of the method: as §1

[23] = biological target: Gal(b1-4)GlcNAc(b1-3)Gal(b1-4)GlcNAc(b1-3)Gal(b1-4)GlcNAc(b1-3)Gal(b1-4)GlcNAc(b1-3)Gal(b1-4)GlcNAc(b1-2)[Gal(b1-4)GlcNAc(b1-3)Gal(b1-4)GlcNAc(b1-3)Gal(b1-4)GlcNAc(b1-3)Gal(b1-4)GlcNAc(b1-3)Gal(b1-4)GlcNAc(b1-6)]Man(a1-6)[Gal(b1-4)GlcNAc(b1-3)Gal(b1-4)GlcNAc(b1-3)Gal(b1-4)GlcNAc(b1-3)Gal(b1-4)GlcNAc(b1-3)Gal(b1-4)GlcNAc(b1-2)Man(a1-3)]Man(b1-4)GlcNAc(b1-4)[Fuc(a1-6)]GlcNAc
Summary of the method: as §1

[24] = biological target: Gal(b1-4)GlcNAc(b1-6)Gal(b1-4)GlcNAc
Summary of the method: as §1

[25] = biological target: Gal6S(b1-3)GlcNAc6S
Summary of the method: as §1

[26] = biological target: Gal6S(b1-4)Glc
Summary of the method: as §1

[27] = biological target: GalNAc(a1-3)GalNAc
Summary of the method: as §1

[28] = biological target: GalNAc(b1-3)Gal(a1-6)Gal(b1-4)Glc
Summary of the method: as §1

[29] = biological target: GalNAc(b1-3)GalNAc
Summary of the method: as §1

[30] = biological target: GalNAc(b1-4)GlcNAc
Summary of the method: as §1

[31] = biological target: Glc(b1-6)Glc
Summary of the method: as §1

[32] = biological target: GlcNAc(b1-3)Gal(b1-4)GlcNAc(b1-3)Gal(b1-4)GlcNAc(b1-3)Gal(b1-4)GlcNAc(b1-3)Gal(b1-4)GlcNAc(b1-2)[GlcNAc(b1-3)Gal(b1-4)GlcNAc(b1-3)Gal(b1-4)GlcNAc(b1-3)Gal(b1-4)GlcNAc(b1-3)Gal(b1-4)GlcNAc(b1-6)]Man(a1-6)[GlcNAc(b1-3)Gal(b1-4)GlcNAc(b1-3)Gal(b1-4)GlcNAc(b1-3)Gal(b1-4)GlcNAc(b1-3)Gal(b1-4)GlcNAc(b1-2)Man(a1-3)]Man(b1-4)GlcNAc(b1-4)[Fuc(a1-6)]GlcNAc
Summary of the method: as §1

[33] = biological target: GlcNAc(b1-3)Gal(b1-4)GlcNAc(b1-6)[Gal(b1-3)]GalNAc
Summary of the method: as §1

[34] = biological target: Man(a1-2)Man(a1-2)Man(a1-6)[Man(a1-3)]Man
Summary of the method: as §1

[35] = biological target: Man(a1-2)Man(a1-3)[Man(a1-2)Man(a1-6)]Man(a1-6)[Man(a1-2)Man(a1-2)Man(a1-3)]Man
Summary of the method: as §1

[36] = biological target: Man(a1-6)Man
Summary of the method: as §1

[37] = biological target: Neu5Ac(a2-3)Gal(b1-3)GalNAc6S
Summary of the method: as §1

[38] = biological target: Neu5Ac(a2-3)Gal(b1-4)GlcNAc(b1-2)[Neu5Ac(a2-3)Gal(b1-4)GlcNAc(b1-6)]Man(a1-6)[Neu5Ac(a2-3)Gal(b1-4)GlcNAc(b1-2)Man(a1-3)][GlcNAc(b1-4)]Man(b1-4)GlcNAc(b1-4)GlcNAc
Summary of the method: as §1

[39] = biological target: Neu5Ac(a2-3)Gal(b1-4)GlcNAc(b1-3)Gal
Summary of the method: as §1

[40] = biological target: Neu5Ac(a2-3)Gal(b1-4)GlcNAc(b1-3)Gal(b1-4)[Fuc(a1-3)]GlcNAc
Summary of the method: as §1

[41] = biological target: Neu5Ac(a2-3)Gal(b1-4)GlcNAc6S
Summary of the method: as §1

[42] = biological target: Neu5Ac(a2-3)Gal(b1-4)[Fuc(a1-3)]GlcNAc(b1-3)GalNAc
Summary of the method: as §1

[43] = biological target: Neu5Ac(a2-6)Gal(b1-4)GlcNAc(b1-2)Man(a1-3)[Neu5Ac(a2-6)Gal(b1-4)GlcNAc(b1-2)Man(a1-6)]Man(b1-4)GlcNAc(b1-4)GlcNAc
Summary of the method: as §1

[44] = biological target: Neu5Ac(a2-6)Gal(b1-4)GlcNAc(b1-2)Man(a1-6)Man(b1-4)GlcNAc(b1-4)GlcNAc
Summary of the method: as §1

[45] = biological target: Neu5Ac(a2-6)Gal(b1-4)GlcNAc(b1-2)[Neu5Ac(a2-6)Gal(b1-4)GlcNAc(b1-4)]Man(a1-3)[GlcNAc(b1-4)][Neu5Ac(a2-6)Gal(b1-4)GlcNAc(b1-4)Man(a1-6)]Man(b1-4)GlcNAc(b1-4)GlcNAc
Summary of the method: as §1

[46] = biological target: Neu5Ac(b2-6)Gal(b1-4)GlcNAc
Summary of the method: as §1

[47] = biological target: Neu5Gc(a2-3)Gal(b1-4)Glc
Summary of the method: as §1

B1: Drgal1 (Danio rerio) (protein)
chain: MAGVLIQNMSFKVGQTLTITGVPKPDSTNFAINIGHSPEDIALHMNPRFDAHGDQCTIVCNSFQSGSWCEEHRDDNFPFIQDKEFQIKITFTNEEFLVTLPDGSEIHFPNRQGSEKYKYMYFEGEVRIQGVEIK
glycan array binding signal (z-score) [1]: -0.59 | glycan array binding signal (z-score) [2]: 0.383 | glycan array binding signal (z-score) [3]: 0.084 | glycan array binding signal (z-score) [4]: -0.54 | glycan array binding signal (z-score) [5]: 0.347 | glycan array binding signal (z-score) [6]: -0.091 | glycan array binding signal (z-score) [7]: -0.493 | glycan array binding signal (z-score) [8]: 2.22 | glycan array binding signal (z-score) [9]: 2.04 | glycan array binding signal (z-score) [10]: -0.76 | glycan array binding signal (z-score) [11]: -0.48 | glycan array binding signal (z-score) [12]: -0.114 | glycan array binding signal (z-score) [13]: 1.9 | glycan array binding signal (z-score) [14]: -0.443 | glycan array binding signal (z-score) [15]: -0.448 | glycan array binding signal (z-score) [16]: 0.244 | glycan array binding signal (z-score) [17]: 0.231 | glycan array binding signal (z-score) [18]: -0.015 | glycan array binding signal (z-score) [19]: 0.501 | glycan array binding signal (z-score) [20]: 1.92 | glycan array binding signal (z-score) [21]: 2.07 | glycan array binding signal (z-score) [22]: 7.35 | glycan array binding signal (z-score) [23]: 2.15 | glycan array binding signal (z-score) [24]: 0.065 | glycan array binding signal (z-score) [25]: -0.095 | glycan array binding signal (z-score) [26]: 0.281 | glycan array binding signal (z-score) [27]: 0.206 | glycan array binding signal (z-score) [28]: -0.416 | glycan array binding signal (z-score) [29]: 0.158 | glycan array binding signal (z-score) [30]: 3.67 | glycan array binding signal (z-score) [31]: -0.633 | glycan array binding signal (z-score) [32]: 1.89 | glycan array binding signal (z-score) [33]: -0.519 | glycan array binding signal (z-score) [34]: -0.589 | glycan array binding signal (z-score) [35]: -0.28 | glycan array binding signal (z-score) [36]: 1.43 | glycan array binding signal (z-score) [37]: -0.412 | glycan array binding signal (z-score) [38]: 3.36 | glycan array binding signal (z-score) [39]: -0.372 | glycan array binding signal (z-score) [40]: -0.022 | glycan array binding signal (z-score) [41]: -0.362 | glycan array binding signal (z-score) [42]: 5.78 | glycan array binding signal (z-score) [43]: 0.521 | glycan array binding signal (z-score) [44]: 0.046 | glycan array binding signal (z-score) [45]: -0.106 | glycan array binding signal (z-score) [46]: 0.234 | glycan array binding signal (z-score) [47]: 0.145
